FBPA Giardia inh: Giardia lamblia aldolase inhibition; A8B2U2; Potency, µM (doses to about 59.6 µM), for inactives: at the highest dose activity, negative = inhibition, most hits filed as inhibitors; AID 2451; 290,000 compounds, 0.71% hits; purified Giardia FBPA; also: potency is read from the fitted curve at half-maximal effect; nearly all actives have a fitted effect of over 55% in size
Target sequence (A8B2U2 whole entry, looked up): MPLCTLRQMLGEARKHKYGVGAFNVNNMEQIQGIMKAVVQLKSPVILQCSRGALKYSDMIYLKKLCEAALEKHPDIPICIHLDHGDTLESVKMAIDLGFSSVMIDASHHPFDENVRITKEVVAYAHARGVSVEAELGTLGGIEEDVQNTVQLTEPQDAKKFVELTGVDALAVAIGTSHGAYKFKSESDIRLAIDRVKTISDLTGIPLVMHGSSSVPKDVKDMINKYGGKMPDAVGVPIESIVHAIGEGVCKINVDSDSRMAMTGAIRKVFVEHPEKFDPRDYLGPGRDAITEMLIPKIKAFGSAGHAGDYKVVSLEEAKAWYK
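Giardia FBPA (40 nM reagent) was preincubated 10 min at RT with compound (up to 57.5 uM final), then substrate plus GAPDH/TPI/NAD/arsenate coupling system with diaphorase/resazurin was added; resorufin fluorescence (525/598 nm) was read after 20 min.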
Sm TGR inh: S. mansoni TGR enzyme inhibition; Q962Y6; purified TGR, DTNB reduction, TNB absorbance 405 nm; Potency, µM (highest dose often 114 µM), for the others: top-dose activity change, negative = inhibition, usual class: inhibitors; 360,000 compounds, 3% hits; also: potency is read from the fitted curve at half-maximal effect; nearly all actives have a fitted effect of over 60% in size
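TGR 20 nM + NADPH 100 uM (dispensed conc.), cpd preinc 15 min RT; start with NADPH (500 uM addition) then DTNB (15 mM addition). Kinetic TNB absorbance, 405 nm filter. Four-parameter Hill fit across titration.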
TbPYK inhibitor: blocks Trypanosoma brucei pyruvate kinase. Q57TT1. TbPYK enzyme, Kinase-Glo Plus ATP luminescence, 45 min. Potency, µM (top dose mostly 76.8 µM), for the others: at the highest dose activity, negative = inhibition, usual class: inhibitors. 410,000 compounds, 0.12% hits. AID 624173; also: potency is read from the fitted curve at half-maximal effect; nearly all actives have a fitted effect of over 50% in size
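Assay buffer: 50 mM TEA pH 7.2, 100 mM KCl, 10 mM MgCl2, 0.05% BSA, 0.01% Tween-20. Pyruvate kinase from T. brucei plus substrate met compound, then ADP (130 uM final). Luminescence was read post 45 min RT.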
FMDV antiviral: blocks foot and mouth disease virus. Potency, µM (doses to about 57.9 µM), without a hit: at the highest dose activity change, negative = inhibition, most hits filed as inhibitors. AID 1159524. FMDV antiviral cell-based qHTS. 410,000 compounds, 1.2% hits; calls by dose curve; tested in HEK293T cells; also: read-out not given here; potency is read from the fitted curve at half-maximal effect; nearly all actives have a fitted effect of over 45% in size
HCMV inh: inhibitors of human cytomegalovirus | 410,000 compounds, 4.5% hits | activity change, negative = inhibition, % at 57.5 µM | HFF cells, HCMV-luciferase reporter, 72 h; stronger effect = lower value | AID 1259415; in the data active = activity change below about -60%; inconclusive = no clear call, values can overlap the other calls; inactive = above about -39%
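Cell-based, HFFs, 1000 cells/well, 16 h 37C; cpds in DMSO + HCMV-luc, MOI 1 PFU/cell; 72 h 37C; OneGlo luminescence after 5 min RT; norm. to buffer vs Salinomycin 10uM.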
RE007 growth inh: less growth of the S. pombe RE007 Vpr strain; S. pombe RE007 Vpr strain, BacTiter-Glo ATP luminescence, 24 h; Potency, µM (titrated, usually from 92.2 µM), inactives show top-dose activity change, negative = less growth, most hits filed as inhibitors; 360,000 compounds, 0.21% hits; AID 651644; active = well fitted falling curve with a large enough effect; inconclusive = small, poorly fitted or top-dose-only effect; inactive = no such curve, though single readings can be large or run the other way; also: potency is read from the fitted curve at half-maximal effect; nearly all actives have a fitted effect of over 50% in size
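Fission yeast RE007 carrying one integrated HIV-1 vpr copy, seeded at OD 0.01 in PMG+AL medium with 23 nL pinned compound. Grown 24 h at 30 degrees; viability read by BacTiter-Glo luminescence after 5 min.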
Starred values were filed as active, the others as inactive; [ ] = another dose, or the depositor's remark. Compounds with a hit are over-represented: about 7.7% of the library has one in this group of screens. Unless noted, calls follow the shape of the dose curve; as a rule, active = well fitted curve in the direction sought with a large enough effect; inconclusive = small, poorly fitted or top-dose-only effect, or another doubt; inactive = no such curve, though single readings can be large; an effect the other way counts as inactive or inconclusive. % is scaled to controls: 0 for no effect and ±100 for the full control effect.

Screening CCOC(=O)CSC1=C(C#N)C(=O)NC(c2ccc(OC)c(OC)c2)S1 (stereo not given) returned FBPA Giardia inh inconclusive, Sm TGR inh -2%, TbPYK inhibitor -31%, FMDV antiviral 28µM*, HCMV inh 7 and RE007 growth inh -12%.
CCCn1c2c(c(=N)c3c1CCC3)CCCC2 was read as FBPA Giardia inh 3%, Sm TGR inh 9%, TbPYK inhibitor -18%, FMDV antiviral inconclusive, HCMV inh -97* and RE007 growth inh inconclusive.
Screening Cc1ccc(CCC(=O)NCc2ccccc2)o1 returned FBPA Giardia inh -2%, Sm TGR inh 35µM*, TbPYK inhibitor -5%, FMDV antiviral 13%, HCMV inh 3 and RE007 growth inh -3%.
Screening Cc1ccccc1NC(=S)N(Cc1ccccn1)Cc1ccccc1Cl returned FBPA Giardia inh -1%, Sm TGR inh 6%, TbPYK inhibitor 1%, FMDV antiviral 28%, HCMV inh inconclusive and RE007 growth inh 9%.
COc1ccc(-c2csc(Nc3ccc(Oc4ccccc4)cc3)n2)cc1 was read as TbPYK inhibitor -6%, FMDV antiviral inconclusive, HCMV inh -65* and RE007 growth inh -18%.
`O=C1NN(c2ccccc2)C(=O)/C1=C/c1ccc(-c2ccc(C(=O)O)cc2)o1` gave FBPA Giardia inh -24%, Sm TGR inh -32%, TbPYK inhibitor -6%, FMDV antiviral 3%, HCMV inh 8 and RE007 growth inh 1%.
Screening Cc1ccc(-n2c(SCC(=O)c3c(N)n(C)c(=O)n(C)c3=O)nc3sc4c(c3c2=O)CCCC4)c(C)c1 returned FBPA Giardia inh -7%, Sm TGR inh 3%, TbPYK inhibitor -3%, FMDV antiviral 12%, HCMV inh -68* and RE007 growth inh -8%.
Cc1ccc(NC(=O)c2ccccc2)cc1 was read as FBPA Giardia inh 2%, Sm TGR inh -25%, TbPYK inhibitor 0%, FMDV antiviral 30%, HCMV inh 125 and RE007 growth inh -20%.
Cc1ccc(-n2nnnc2Sc2nc([N+](=O)[O-])nn2C)c(C)c1 was read as TbPYK inhibitor 0%, FMDV antiviral -16%, HCMV inh -70* and RE007 growth inh 2%.
Screening Cc1ccc(C)c(Nc2nc3c(S(=O)(=O)c4ccc(C(C)C)cc4)nnn3c3ccsc23)c1 returned Sm TGR inh -19%, TbPYK inhibitor 6%, FMDV antiviral -7% and HCMV inh -71*.
CCC[C@H]1C[C@H](C(=O)N[C@H]([C@@H]2O[C@H](SC)[C@@H](O)[C@H](O)[C@@H]2O)[C@H](C)O)N(C)C1 was read as FBPA Giardia inh -5%[21.7 µM].
Screening Cc1ccc(S(=O)(=O)Cc2ccc(C(=O)N3CCC(C(N)=O)CC3)o2)cc1 returned Sm TGR inh -3%, TbPYK inhibitor 0%, FMDV antiviral -5%, HCMV inh -21 and RE007 growth inh -5%.
For COc1ccccc1-c1nnc(SCC(=O)Nc2ccc(Cl)cc2Cl)o1 the results were FBPA Giardia inh 0%, Sm TGR inh 3%, TbPYK inhibitor 4%, FMDV antiviral -3%, HCMV inh 60 and RE007 growth inh -3%.
CC(C)C[C@H]1COc2cc(Br)ccc2S(=O)(=O)N1 was read as TbPYK inhibitor -10%, FMDV antiviral -28%, HCMV inh -12 and RE007 growth inh 7%.
O=C(NNc1nc2ccccc2s1)c1ccccc1F was read as FBPA Giardia inh 9%, Sm TGR inh -25%, TbPYK inhibitor -8%, FMDV antiviral 38%, HCMV inh -67* and RE007 growth inh 3%.
CCCCc1c(-c2ccc(F)cc2F)ncn1CCc1ccccc1OC was read as TbPYK inhibitor -6%, FMDV antiviral -18%, HCMV inh inconclusive and RE007 growth inh -25%.
Screening Cn1c(=O)c2c(nc(CN3CCN(Cc4ccccc4)CC3)n2Cc2ccc(Cl)cc2)n(C)c1=O returned FBPA Giardia inh 2%, Sm TGR inh -35%, TbPYK inhibitor 4%, FMDV antiviral -9%, HCMV inh -103* and RE007 growth inh 1%.
C[N+]1(C)CCC(OC(=O)CC(O)(c2ccccc2)C2CCCC2)C1 (stereo not given) was read as TbPYK inhibitor -9%.
Cc1ccc(NC(=O)NNC(=O)COc2ccc(Cl)cc2)cc1 was read as TbPYK inhibitor 2%, FMDV antiviral -4%, HCMV inh 7 and RE007 growth inh 15%.
Screening Cc1cccc(C(=O)Nc2nnc(-c3ccncc3)o2)c1 returned FBPA Giardia inh inconclusive, Sm TGR inh 0%, TbPYK inhibitor -1%, FMDV antiviral 13%, HCMV inh 19 and RE007 growth inh 6%.
For CCOC(=O)C1=CCN(S(=O)(=O)c2ccc(Br)cc2)C1c1cccc(F)c1 (stereo not given) the results were HCMV inh -36.
`CC(C)(C)C1CCc2c(sc3nc(-c4cc5cc(Cl)ccc5oc4=O)[nH]c(=O)c23)C1` (stereo not given) gave Sm TGR inh 4%, TbPYK inhibitor 4%, FMDV antiviral -3% and HCMV inh -22.
`Brc1ccc(N=Nc2ccc3ccccc3n2)cc1` gave FBPA Giardia inh 3%, Sm TGR inh 11%, TbPYK inhibitor inconclusive, FMDV antiviral 10µM*, HCMV inh inconclusive and RE007 growth inh -1%.
Screening O=C1C([N+](=O)[O-])=C(O)c2cccc3cccc1c23 returned FBPA Giardia inh 25µM* and Sm TGR inh 40µM*.
O=C(N/N=C/c1ccc([N+](=O)[O-])o1)c1cc(-c2ccc(-c3ccccc3)cc2)nc2ccccc12 was read as FBPA Giardia inh -5%, Sm TGR inh inconclusive, TbPYK inhibitor 3%, FMDV antiviral inconclusive, HCMV inh -99* and RE007 growth inh 2%.
Screening CC(C)CCNC(=O)C1CCN(S(=O)(=O)c2cccc3nsnc23)CC1 returned Sm TGR inh 14%, TbPYK inhibitor 1%, FMDV antiviral -16% and HCMV inh 12.

Screening results from PubChem BioAssay.
